From the supplement of paper PMC10849652
The full data set covers some 7,900 targets. This sample favours those with a hit. About 0.6% of all pairs of compound and target were hits.

Key:
Test in all cases: log2 fold change, soluble protein after heating vs DMSO (PISA); higher = thermal stabilisation; K562 cells, 10 uM, 30 min; active = over 0.2 and 3.5 SD of the protein, either way, in both replicates (recomputed)
[1] = compound: C1=CC=C(C=C1)[C@H](COC2=CC3=C(C=C2)NC(=O)N3)NC(=O)C4=CC=CN(C4=O)CC5=CC(=C(C=C5)F)F
Outline: (§1)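 For each measurement, 10 μM compound was applied for 30 min to K562 cells at 2×10^6 cells/mL. Aliquots were heated for 3 min across 48°C-58°C, pooled, and extracted in PBS with 0.5% NP-40 at 4°C; the supernatant after 21,000xg for 90 min was soluble protein. This was quantified by TMTpro 16plex LC-MS/MS with channel sums equalised, and thermal stability was reported relative to control samples from duplicates, on a log2 fold-change scale.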

[2] = compound: CC1=C(SC2=C1C(=N[C@H](C3=NN=C(N32)C)CC(=O)N)C4=CC=C(C=C4)Cl)C
Outline: as §1

[3] = compound: CC1=C2C(=CC=C1)N=C(N(C2=O)C3=CC=CC=C3C)CN4C=NC5=C(N=CN=C54)N
Outline: as §1

[4] = compound: Cc1sc2c(c1C)C(c1ccc(Cl)cc1)=N[C@@H](CC(=O)OC(C)(C)C)c1nnc(C)n1-2
Outline: as §1

[5] = compound: c1ccc([C@@H]2C[C@H]2NC2CCNCC2)cc1
Outline: as §1

Measured: log2 fold change

BAP1 (UniProt Q92560)
inactive: [1] -0.226 | [2] -0.123 | [3] -0.156 | [4] 0.066 | [5] -0.037

ARGLU1 (UniProt Q9NWB6)
inactive: [1] 0.072 | [2] -0.117 | [3] -0.013 | [4] 0.01 | [5] 0.096

AARS2 (UniProt Q5JTZ9)
inactive: [1] -0.047 | [2] 0.081 | [3] 0.044 | [4] 0.005 | [5] -0.016

ATP12A isoform 2 (UniProt P54707)
inactive: [1] -0.027 | [2] 0.062 | [3] 0.052 | [4] -0.044 | [5] -0.043

ARRDC1 (UniProt Q8N5I2)
inactive: [1] 0.005 | [3] -0.062 | [4] -0.1 | [5] -0.037
active: [2] -0.462

ATP13A3 (UniProt Q9H7F0)
inactive: [1] -0.038 | [2] 0.008 | [3] 0.016 | [4] 0.018 | [5] -0.101

AIFM2 (UniProt Q9BRQ8)
UniProt Q9BRQ8, sequence (Q9BRQ8 whole entry, looked up): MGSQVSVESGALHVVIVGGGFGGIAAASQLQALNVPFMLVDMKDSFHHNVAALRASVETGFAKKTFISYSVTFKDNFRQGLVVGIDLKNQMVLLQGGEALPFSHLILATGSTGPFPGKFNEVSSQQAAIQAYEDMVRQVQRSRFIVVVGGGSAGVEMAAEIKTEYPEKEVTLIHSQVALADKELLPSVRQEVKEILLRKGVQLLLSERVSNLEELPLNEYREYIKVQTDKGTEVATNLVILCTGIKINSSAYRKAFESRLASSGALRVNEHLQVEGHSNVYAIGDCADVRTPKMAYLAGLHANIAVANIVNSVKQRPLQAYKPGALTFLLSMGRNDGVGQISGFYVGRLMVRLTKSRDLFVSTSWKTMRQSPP
inactive: [1] 0.036 | [2] 0.047 | [3] 0.026 | [4] 0.045 | [5] 0

AP2M1 (UniProt C9JTK4)
inactive: [1] -0.113 | [2] 0.083 | [3] 0.131 | [4] 0.136 | [5] -0.076

ADK (UniProt P55263)
UniProt P55263, sequence (P55263 whole entry, looked up): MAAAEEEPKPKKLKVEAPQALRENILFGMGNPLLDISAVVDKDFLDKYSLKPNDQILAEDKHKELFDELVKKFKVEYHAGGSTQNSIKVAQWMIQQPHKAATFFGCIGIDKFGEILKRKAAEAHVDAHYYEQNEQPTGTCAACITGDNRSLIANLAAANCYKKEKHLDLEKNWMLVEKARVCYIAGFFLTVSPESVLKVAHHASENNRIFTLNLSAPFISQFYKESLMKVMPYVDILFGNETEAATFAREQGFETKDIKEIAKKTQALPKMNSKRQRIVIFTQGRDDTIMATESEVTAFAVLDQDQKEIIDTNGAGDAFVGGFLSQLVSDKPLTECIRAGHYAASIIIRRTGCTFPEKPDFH
inactive: [1] 0.026 | [2] 0.036 | [3] 0.154 | [4] -0.008 | [5] -0.057

ADD3 (UniProt Q9UEY8)
inactive: [1] 0.019 | [2] 0.034 | [3] 0.023 | [4] -0.002 | [5] 0.029

AP2M1 (UniProt Q96CW1)
inactive: [1] -0.005 | [2] 0.03 | [3] -0.013 | [4] 0.006 | [5] 0.009

ATP23 (UniProt Q9Y6H3)
inactive: [1] -0.023 | [2] -0.031 | [3] -0.009 | [4] -0.052 | [5] -0.053

ATOX1 (UniProt O00244)
inactive: [1] 0.033 | [2] 0.124 | [3] 0.101 | [4] -0.153 | [5] 0.008

ABHD16A (UniProt O95870)
inactive: [1] -0.005 | [2] 0.011 | [3] 0.026 | [4] 0.066 | [5] -0.088

AAR2 (UniProt Q9Y312)
inactive: [1] 0.024 | [2] 0.08 | [3] -0.053 | [4] 0.069 | [5] -0.012

ARHGAP25 isoform 4 (UniProt P42331)
inactive: [1] -0.181 | [2] -0.171 | [3] -0.173 | [4] -0.018 | [5] 0.109

ADD2 isoform 9 (UniProt P35612)
inactive: [1] 0.02

ARL1 (UniProt P40616)
inactive: [1] -0.084 | [2] 0.057 | [3] 0.079 | [4] -0.1 | [5] -0.048

ATRN (UniProt O75882)
inactive: [1] -0.011 | [2] -0.031 | [3] 0.027 | [4] -0.055 | [5] 0.006

ARFGAP1 (UniProt Q8N6T3)
UniProt Q8N6T3, sequence (Q8N6T3 whole entry, looked up): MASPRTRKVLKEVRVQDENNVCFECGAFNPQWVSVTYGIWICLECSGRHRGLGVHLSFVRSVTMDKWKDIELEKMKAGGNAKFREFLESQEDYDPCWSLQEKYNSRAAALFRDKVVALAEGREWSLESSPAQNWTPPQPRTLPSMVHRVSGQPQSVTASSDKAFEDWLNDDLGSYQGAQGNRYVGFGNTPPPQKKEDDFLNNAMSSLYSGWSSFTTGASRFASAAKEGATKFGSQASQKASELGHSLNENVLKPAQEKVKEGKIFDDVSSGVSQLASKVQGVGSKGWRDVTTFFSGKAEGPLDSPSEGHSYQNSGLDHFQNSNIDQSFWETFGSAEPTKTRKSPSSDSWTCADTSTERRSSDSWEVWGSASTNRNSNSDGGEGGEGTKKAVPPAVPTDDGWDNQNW
inactive: [1] 0.033 | [2] 0.077 | [3] 0.074 | [4] -0.064 | [5] -0.034

ALDH6A1 (UniProt Q02252)
inactive: [1] 0.082 | [2] 0.124 | [3] 0.128 | [4] -0.07 | [5] 0.019

ATP6V0A1 (UniProt Q93050)
inactive: [1] 0.281

BTAF1 (UniProt O14981)
inactive: [1] 0.051 | [2] -0.003 | [3] 0.124 | [4] 0.005 | [5] 0.055

ARL4A (UniProt P40617)
inactive: [1] -0.027

ATXN7L3 isoform 2 (UniProt Q14CW9)
inactive: [1] -0.156

ARFGEF1 (UniProt Q9Y6D6)
UniProt Q9Y6D6, sequence (Q9Y6D6 whole entry, looked up): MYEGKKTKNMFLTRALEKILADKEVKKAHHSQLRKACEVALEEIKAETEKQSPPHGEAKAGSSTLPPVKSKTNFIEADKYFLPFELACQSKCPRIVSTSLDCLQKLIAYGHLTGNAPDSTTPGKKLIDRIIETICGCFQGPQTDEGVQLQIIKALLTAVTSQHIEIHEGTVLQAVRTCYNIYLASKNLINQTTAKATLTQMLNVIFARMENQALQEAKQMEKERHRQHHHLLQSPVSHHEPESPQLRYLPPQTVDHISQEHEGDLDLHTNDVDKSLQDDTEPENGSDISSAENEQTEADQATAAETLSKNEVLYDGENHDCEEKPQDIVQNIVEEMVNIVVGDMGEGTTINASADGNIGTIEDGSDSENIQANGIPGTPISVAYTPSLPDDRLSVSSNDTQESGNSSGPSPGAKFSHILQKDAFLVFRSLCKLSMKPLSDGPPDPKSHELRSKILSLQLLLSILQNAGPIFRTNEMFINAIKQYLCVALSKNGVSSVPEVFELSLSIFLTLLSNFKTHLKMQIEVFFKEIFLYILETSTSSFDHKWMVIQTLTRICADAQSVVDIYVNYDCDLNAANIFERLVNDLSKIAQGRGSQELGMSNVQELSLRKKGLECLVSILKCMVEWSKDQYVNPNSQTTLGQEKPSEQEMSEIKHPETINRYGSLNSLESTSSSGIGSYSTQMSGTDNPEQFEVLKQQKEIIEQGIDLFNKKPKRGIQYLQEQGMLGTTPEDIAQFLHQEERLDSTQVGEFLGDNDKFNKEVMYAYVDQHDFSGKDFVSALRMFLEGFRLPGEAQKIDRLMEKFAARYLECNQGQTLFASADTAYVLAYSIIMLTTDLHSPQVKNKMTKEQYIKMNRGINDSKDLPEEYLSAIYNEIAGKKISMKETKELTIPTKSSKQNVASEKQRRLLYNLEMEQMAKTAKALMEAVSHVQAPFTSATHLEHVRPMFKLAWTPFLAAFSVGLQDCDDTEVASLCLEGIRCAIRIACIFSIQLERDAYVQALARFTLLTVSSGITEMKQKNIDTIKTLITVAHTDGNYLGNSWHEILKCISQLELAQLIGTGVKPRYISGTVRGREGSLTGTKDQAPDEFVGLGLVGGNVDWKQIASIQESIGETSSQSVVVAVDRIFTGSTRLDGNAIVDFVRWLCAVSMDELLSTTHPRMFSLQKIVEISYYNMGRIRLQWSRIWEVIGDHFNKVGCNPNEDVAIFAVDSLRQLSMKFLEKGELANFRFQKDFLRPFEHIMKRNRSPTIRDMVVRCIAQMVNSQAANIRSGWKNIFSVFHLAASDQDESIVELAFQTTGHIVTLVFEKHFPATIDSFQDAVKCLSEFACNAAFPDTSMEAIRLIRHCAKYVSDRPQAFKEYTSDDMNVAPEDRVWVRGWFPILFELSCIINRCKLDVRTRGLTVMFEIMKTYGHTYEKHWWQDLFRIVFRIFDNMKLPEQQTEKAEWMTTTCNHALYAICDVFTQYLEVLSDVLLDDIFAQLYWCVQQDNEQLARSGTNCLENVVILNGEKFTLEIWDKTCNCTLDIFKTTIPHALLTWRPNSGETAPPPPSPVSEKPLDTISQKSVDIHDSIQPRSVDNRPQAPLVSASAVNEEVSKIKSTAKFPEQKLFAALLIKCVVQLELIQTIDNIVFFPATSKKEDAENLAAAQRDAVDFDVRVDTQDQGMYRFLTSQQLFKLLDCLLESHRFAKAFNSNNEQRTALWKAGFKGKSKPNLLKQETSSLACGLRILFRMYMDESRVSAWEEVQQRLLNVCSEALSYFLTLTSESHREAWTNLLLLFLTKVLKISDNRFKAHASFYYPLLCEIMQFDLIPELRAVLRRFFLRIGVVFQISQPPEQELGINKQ
inactive: [1] -0.012 | [2] 0.034 | [3] 0.014 | [4] -0.063 | [5] -0.061

AGRN (UniProt O00468)
inactive: [1] 0.06 | [2] 0.154 | [3] 0.043 | [4] -0.038 | [5] 0.028

AURKA (UniProt O14965)
inactive: [1] 0 | [2] 0.148 | [3] 0.018 | [4] 0.009 | [5] -0.038

ADD1 isoform 3 (UniProt P35611)
inactive: [1] 0.01 | [2] -0.003 | [3] 0 | [4] -0.014 | [5] 0.024

ACTR1B (UniProt P42025)
inactive: [1] -0.049 | [2] 0.105 | [3] 0.034 | [4] 0.028 | [5] -0.029

ARFIP1 isoform 2 (UniProt P53367)
inactive: [1] 0.009

AKAP8L (UniProt Q9ULX6)
inactive: [1] -0.011 | [2] -0.186 | [3] 0.054 | [4] -0.047 | [5] 0.043

APOH (UniProt P02749)
inactive: [1] -0.265 | [2] -0.106 | [3] 0.073 | [4] -0.051 | [5] 0.199

BTBD6 (UniProt Q96KE9)
inactive: [1] 0.12 | [2] 0.073 | [3] 0.04 | [4] -0.117 | [5] -0.099

ACSL1 (UniProt P33121)
inactive: [1] -0.019 | [2] 0.043 | [3] 0.064 | [4] 0.001 | [5] -0.03

ANXA5 (UniProt P08758)
inactive: [1] -0.036 | [2] 0.04 | [3] 0.024 | [4] 0.021 | [5] -0.022

AGPAT5 (UniProt Q9NUQ2)
UniProt Q9NUQ2, sequence (Q9NUQ2 whole entry, looked up): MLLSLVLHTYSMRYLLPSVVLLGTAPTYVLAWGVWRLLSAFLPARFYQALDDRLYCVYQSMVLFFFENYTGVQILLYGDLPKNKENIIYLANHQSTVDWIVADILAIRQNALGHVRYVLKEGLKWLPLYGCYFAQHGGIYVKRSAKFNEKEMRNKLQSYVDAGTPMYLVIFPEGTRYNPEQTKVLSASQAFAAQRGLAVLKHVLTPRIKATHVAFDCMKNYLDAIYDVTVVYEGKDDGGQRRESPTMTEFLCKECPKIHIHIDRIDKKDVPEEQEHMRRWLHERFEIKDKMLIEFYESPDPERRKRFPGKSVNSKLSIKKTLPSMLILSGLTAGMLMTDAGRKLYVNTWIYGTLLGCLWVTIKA
inactive: [1] -0.015 | [2] 0.064 | [3] 0.007 | [4] -0.008 | [5] -0.025

ARFGAP2 (UniProt Q8N6H7)
inactive: [1] -0.006 | [2] 0.039 | [3] 0.086 | [4] -0.033 | [5] 0.006

ATP6V0A1 isoform 3 (UniProt Q93050)
inactive: [1] 0.115 | [2] -0.07 | [3] 0.005 | [4] -0.07 | [5] -0.149

ACSL3 (UniProt O95573)
UniProt O95573, sequence (O95573 whole entry, looked up): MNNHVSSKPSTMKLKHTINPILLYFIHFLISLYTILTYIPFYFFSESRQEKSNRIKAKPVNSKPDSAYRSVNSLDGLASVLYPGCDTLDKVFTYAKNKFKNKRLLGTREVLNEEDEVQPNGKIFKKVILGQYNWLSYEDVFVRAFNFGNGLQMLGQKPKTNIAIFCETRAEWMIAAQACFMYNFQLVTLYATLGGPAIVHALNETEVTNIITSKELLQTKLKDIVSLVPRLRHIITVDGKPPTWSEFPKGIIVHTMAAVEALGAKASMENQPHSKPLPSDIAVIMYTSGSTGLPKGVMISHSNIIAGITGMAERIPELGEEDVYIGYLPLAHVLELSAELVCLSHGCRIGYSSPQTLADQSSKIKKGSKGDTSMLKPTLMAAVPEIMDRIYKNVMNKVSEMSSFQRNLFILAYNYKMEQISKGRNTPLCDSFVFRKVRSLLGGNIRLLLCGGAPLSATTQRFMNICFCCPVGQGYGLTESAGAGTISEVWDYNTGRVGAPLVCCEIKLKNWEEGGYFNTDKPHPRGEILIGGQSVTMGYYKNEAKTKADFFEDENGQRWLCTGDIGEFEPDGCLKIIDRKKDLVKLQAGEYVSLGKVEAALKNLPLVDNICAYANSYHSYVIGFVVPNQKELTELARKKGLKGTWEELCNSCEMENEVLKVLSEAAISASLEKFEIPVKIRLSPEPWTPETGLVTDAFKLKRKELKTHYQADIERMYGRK
inactive: [1] -0.05 | [2] 0.068 | [3] 0.028 | [4] -0.014 | [5] -0.036

BRK1 isoform 2 (UniProt Q8WUW1)
UniProt Q8WUW1, sequence (Q8WUW1 whole entry, looked up): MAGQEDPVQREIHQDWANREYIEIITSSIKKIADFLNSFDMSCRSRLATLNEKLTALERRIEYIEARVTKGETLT
inactive: [1] 0.018 | [2] -0.018 | [3] 0.025 | [4] -0.055 | [5] -0.013

BRD2 isoform 2 (UniProt P25440)
active: [2] 2.34 | [4] 2.33
inactive: [1] -0.257 | [3] 0.092 | [5] 0.029

ALKBH4 (UniProt Q9NXW9)
inactive: [1] 0.023 | [2] -0.063 | [3] -0.078 | [4] 0.079 | [5] -0.033

BST2 (UniProt Q10589)
UniProt Q10589, sequence (Q10589 whole entry, looked up): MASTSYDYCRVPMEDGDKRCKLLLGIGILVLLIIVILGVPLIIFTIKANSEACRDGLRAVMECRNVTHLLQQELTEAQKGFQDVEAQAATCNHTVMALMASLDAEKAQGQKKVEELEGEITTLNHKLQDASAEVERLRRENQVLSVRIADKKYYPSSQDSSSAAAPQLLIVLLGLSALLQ
inactive: [1] 0.056 | [2] 0.019 | [3] -0.012 | [4] 0.068 | [5] 0.055

ADAM15 (UniProt Q13444)
inactive: [1] -0.041 | [2] 0.059 | [3] 0.096 | [4] 0.08 | [5] 0

BAIAP2 (UniProt Q9UQB8)
inactive: [1] -0.019 | [2] 0.071 | [3] 0.072 | [4] 0.014 | [5] 0.002

BZW1 isoform 3 (UniProt Q7L1Q6)
inactive: [1] -0.227 | [2] 0.002 | [3] 0.044 | [4] -0.044 | [5] -0.017

ADRM1 (UniProt Q16186)
UniProt Q16186, sequence (Q16186 whole entry, looked up): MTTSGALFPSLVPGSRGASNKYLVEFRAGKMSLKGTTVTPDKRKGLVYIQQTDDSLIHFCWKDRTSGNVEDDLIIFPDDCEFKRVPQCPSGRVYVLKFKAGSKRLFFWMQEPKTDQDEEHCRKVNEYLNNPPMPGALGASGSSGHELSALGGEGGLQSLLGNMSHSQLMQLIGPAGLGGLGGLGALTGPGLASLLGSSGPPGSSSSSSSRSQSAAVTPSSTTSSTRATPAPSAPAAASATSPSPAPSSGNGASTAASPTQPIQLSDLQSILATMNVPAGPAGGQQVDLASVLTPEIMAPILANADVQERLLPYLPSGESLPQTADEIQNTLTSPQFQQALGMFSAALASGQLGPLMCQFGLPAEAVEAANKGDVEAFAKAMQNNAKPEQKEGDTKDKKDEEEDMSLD
inactive: [1] 0.007 | [2] -0.062 | [3] -0.001 | [4] -0.019 | [5] -0.01

ATL2 (UniProt Q8NHH9)
inactive: [1] -0.019 | [2] 0.05 | [3] 0.091 | [4] -0.012 | [5] -0.077

ALDH2 (UniProt P05091)
inactive: [1] 0.009 | [2] 0.065 | [3] 0.032 | [4] -0.043 | [5] -0.001

ALG5 (UniProt Q9Y673)
inactive: [1] -0.037 | [2] 0.1 | [3] 0.082 | [4] -0.06 | [5] -0.056

ACAP2 (UniProt Q15057)
inactive: [1] -0.009 | [2] -0.001 | [3] 0.132 | [4] 0.01 | [5] 0.011

ARL3 (UniProt P36405)
UniProt P36405, sequence (P36405 whole entry, looked up): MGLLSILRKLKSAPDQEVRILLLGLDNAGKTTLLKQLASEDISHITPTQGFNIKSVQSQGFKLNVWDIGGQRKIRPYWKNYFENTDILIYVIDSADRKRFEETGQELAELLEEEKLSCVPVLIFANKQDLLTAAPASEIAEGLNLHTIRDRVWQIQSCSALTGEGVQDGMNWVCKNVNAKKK
inactive: [1] -0.002 | [2] 0.04 | [3] 0.038 | [4] -0.06 | [5] -0.005

ABCC5 (UniProt O15440)
inactive: [1] -0.034 | [2] 0.082 | [3] -0.02 | [4] -0.001 | [5] -0.025

ACSL5 isoform 3 (UniProt Q9ULC5)
inactive: [1] -0.024 | [2] 0.043 | [3] 0.101 | [4] 0.057 | [5] -0.178

ARL2BP (UniProt Q9Y2Y0)
inactive: [1] -0.076 | [2] 0 | [3] 0.14 | [4] 0.069 | [5] 0.017
